# Screening results from PubChem BioAssay.
# TEAD-YAP block: TEAD-YAP interaction inhibition | HEK-TIYL cells, TEAD-Gal4/YAP UAS-luciferase luminescence | inhibition, % at 9.12 µM | hit rate 1.4% among 640,000 | AID 1259422; in the data active means inhibition above about 32%;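 further: 0% = median of test compound wells and 100% = reference inhibitor wells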
# MITF inh: inhibitors of human MITF | O75030 | AlphaScreen MITF homodimerization, bead proximity signal | inhibition, % at 2.6 µM | hit rate 0.91% among 650,000; in the data active means inhibition above about 50%;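 further: 0% = vehicle wells with protein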
# Target sequence (O75030 whole entry, looked up): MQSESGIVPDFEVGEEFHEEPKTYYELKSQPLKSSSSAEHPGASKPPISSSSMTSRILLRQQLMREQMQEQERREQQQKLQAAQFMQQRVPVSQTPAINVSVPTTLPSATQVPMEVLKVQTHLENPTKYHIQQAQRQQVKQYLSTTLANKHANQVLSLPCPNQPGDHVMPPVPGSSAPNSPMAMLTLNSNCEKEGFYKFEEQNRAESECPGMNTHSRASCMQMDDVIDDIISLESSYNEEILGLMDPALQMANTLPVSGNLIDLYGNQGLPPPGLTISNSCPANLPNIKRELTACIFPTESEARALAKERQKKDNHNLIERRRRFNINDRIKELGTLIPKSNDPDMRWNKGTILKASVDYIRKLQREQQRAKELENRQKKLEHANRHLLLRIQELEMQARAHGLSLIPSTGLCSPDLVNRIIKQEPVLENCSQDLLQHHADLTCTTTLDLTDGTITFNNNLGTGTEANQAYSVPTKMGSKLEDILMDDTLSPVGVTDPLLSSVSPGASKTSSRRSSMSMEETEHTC
# FBW7 activator: activators of human E3 ligase FBW7; hit rate 0.13% among 650,000; normalized activity (activation), % at 26.1 µM; AlphaScreen FBW7–phospho-cyclin E peptide binding, activator screen; AID 1259310; in the data active means normalized activity above about 1.9%;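 further: purified mutant Fbw7 with reduced substrate affinity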
# GPR151 ag: human GPR151 activation. Q8TDV0. PathHunter beta-arrestin GPR151 cells, luminescence. activation, % at 11.2 µM. hit rate 1% among 650,000. AID 1508602; in the data active means activation above about 4.9%;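 further: 0% = median of compound wells and 100% = cells with positive control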
# Numbers without * were called inactive; . = no result given; ! = a repeat was not active. A selection: hits, their analogues and other compounds. The true share with any hit is near 3.5%.
SMILES,TEAD-YAP block,MITF inh,FBW7 activator,GPR151 ag
CCn1c(=O)n(CC(=O)NCC2COc3ccccc3O2)c(=O)c2ccccc21 (stereo not drawn),-1.9,5.8,0.0,-0.8
CCOC(=O)C1CCN(c2nc3cc(Br)ccc3s2)CC1,-11.2,14.7,0.2,-6.2
Oc1c(C(c2ccc(F)cc2)N2CCOCC2)ccc2cccnc12 (stereo not drawn),76.2*,26.6,-2.0,0.6
CCCc1cc(C(=O)Nc2ccc(F)cc2F)no1,-31.0,1.0,-0.1,-1.6
CCN(c1ccccc1)c1cc(N2CCOCC2)c2nonc2c1[N+](=O)[O-],0.4,5.3,-0.2,1.1
COC(=O)c1sc2cc([N+](=O)[O-])cc(Sc3ccccc3)c2c1N,1.1,-1.4,0.0,0.1
Cc1ccc(N2C(=O)C(Cl)=C(N(C)c3ccccc3)C2=O)cc1,52.4*,19.3,0.0,-0.1
CCn1c(SCC(=O)Nc2nc3ccccc3s2)nnc1C(C)C,-15.5,11.8,0.1,-0.7
Nc1ccc(-c2cnn3c(NCc4cccs4)ccnc23)cc1,71.5*,-12.2,-0.8,-0.4
COC(=O)Nc1nc2ccc(S(=O)c3ccccc3)cc2[nH]1 (stereo not drawn),.,7.9,0.0,0.8
O=C(CCl)N(C1CCCCC1)C1CCS(=O)(=O)C1 (stereo not drawn),70.1*,-0.1,0.2,0.9
Cc1cc(C2C(C#N)=C(N)N(c3cccc(C(F)(F)F)c3)C3=C2C(=O)CCC3)c(C)s1 (stereo not drawn),-29.6,-2.3,-0.1,0.1
C=COCCNC(=O)C(=O)Nc1ccc(OCCCCC)cc1,6.8,-12.1,0.1,1.9
OC1CCC(Nc2nccn3c(-c4ccsc4)cnc23)CC1 (stereo not drawn),-8.7,13.3,2.1*,-1.5
Cc1ccc(/C=C2/SC(=S)N(CCCCCC(=O)O)C2=O)o1,38.7*,39.8,-0.3,2.3
COc1ccc(Nc2c(-c3ccccc3)c(=O)c2=O)cc1,60.1*,-2.4,0.0,1.2
Nc1ccc2nc(SCc3ccc(C(=O)Nc4nccs4)cc3)sc2c1,11.3,-4.6,-0.2,0.6
Cn1cc(-c2ccc(-c3ccnc(Nc4ccc(-n5cnc(N6CCOCC6)n5)cc4)n3)cc2)cn1,-5.1,5.7,0.0,-1.3
Cc1ccc(-c2c(Nc3cccc(F)c3)c(=O)c2=O)cc1,49.7*,8.7,0.1,-0.3
CC(C)OCCCNC(=O)c1cc(-c2cccs2)nc2ccccc12,36.5*,-0.6,0.0,0.1
CCc1ccc(C2=CC(c3cc(OC)ccc3OC)n3ncnc3N2)cc1 (stereo not drawn),51.3*,4.2,0.0,-0.3
Nc1nnc(Sc2cnccn2)s1,12.9,13.0,0.0,-0.1
COc1cccc(NC(=O)CSc2nc3cc4c(cc3cc2C#N)OCCO4)c1,45.1*,-2.9,0.1,0.1
COC(=O)CCNc1ncnc2scc(-c3ccc(C)cc3)c12,35.5*,0.8,0.2,2.5
C=CCN=C1NN=C(c2cc(C)n(CC=C)c2C)CS1,89.4*,-1.8,-0.2,-2.6
SMILES,TEAD-YAP block,MITF inh,FBW7 activator,GPR151 ag
CCn1c(C)nc2cc(-c3nc4n(n3)Cc3ccccc3-4)ccc21,102.7*,-12.0,-0.2,-12.4
CCOc1ccc(-c2cc(C(=O)N/N=C(\C)c3ccc(OC)cc3)[nH]n2)cc1,44.3*,6.9,0.0,0.4
Cc1cccc(C)c1NC(=O)C(=O)NCCc1ccccc1,-1.3,-7.0,-0.3,-0.3
CCOc1ccc(-n2c(SCC(=O)N3CCC(C)CC3)nc3n[nH]c(C)c3c2=N)cc1,4.3,6.2,0.1,-1.1
COc1ccc(C2CC(=O)c3c([nH]c(C(=O)OCCSC)c3C)C2)cc1 (stereo not drawn),-3.4,17.9,0.3,1.5
O=C(O)c1ccc(N2C(=O)/C(=C\c3ccco3)SC2=S)cc1O,-8.0,38.2,-0.2,-0.4
CCOC(=O)CN1CCN(c2ccc(-c3cccc(OC)c3)cn2)CC1,71.4*,2.9,0.4,-0.2
COc1ccc2ccc(OC)c(/C=C3/C(=O)Nc4ccccc43)c2c1,53.4*,-3.5,-0.1,0.3
O=c1cc(O)cc(/C=C/c2ccc(O)c(O)c2)o1,-5.3,86.3*,-0.2,0.7
Cc1ccc(-c2c3c(nc4sc(C(N)=O)c(N)c24)CCCC3)o1,5.8,55.3*,-0.2,-0.2
COc1ccc(COC(=O)C2=C(C)NC3=C(C(=O)CC(C)(C)C3)C2c2ccccc2)cc1 (stereo not drawn),6.9,14.4,2.6*,0.2
O=C(Cn1nnc(-c2ccccc2)n1)N/N=C/c1cc(Cl)ccc1O,-0.5,57.3*,0.1,-0.4
COc1cccc(OC)c1C(=O)N1CCCCCC1,0.7,-1.9,0.0,1.7
CCOc1ccc(/C=C2/N=C(c3ccc(OC)c(Br)c3)OC2=O)cc1,-0.8,-3.4,0.0,0.6
CCc1ccc(-c2cc3c(=O)n(CC(=O)Nc4ccc(C(C)=O)cc4)nc(C)n3n2)cc1,3.3,11.2,0.4,0.7
CCOC(=O)c1ccc(-c2ccc(/C=C3/C(=N)N4N=C(CC(C)C)SC4=NC3=O)o2)cc1,-33.8,1.6,0.1,-1.2
Cc1nc(Nc2cc(F)ccc2C)c2c3c(sc2n1)CCCC3,3.6,0.1,0.2,-1.6
O=C(Nc1nc2ccccc2s1)c1ccccc1Cl,81.0*,-17.5,0.0,-9.5
COc1cccc2c(C)cc(N3CCN(C)CC3)nc12,-5.9,15.9,1.9*,-0.2
O=C1C(=O)N(CCN2CCOCC2)C(c2ccc(F)cc2)/C1=C(\O)c1ccc(F)cc1 (stereo not drawn),-4.1,-1.2,0.3,0.0
COc1ccc2c(c1)CC(c1cnc3ccc(-c4cn[nH]c4)cc3n1)CO2 (stereo not drawn),32.6*,10.5,0.7,-0.1
CN1CCN(c2oc(-c3ccccc3Cl)nc2C#N)CC1,-31.7,-4.4,-0.1,-1.0
COc1ccc2c(c1)-c1c(ssc1=S)C(C)(C)N2C(=O)CN1C(=O)CCC1=O,6.6,7.3,-0.1,0.4
CC(C)C(=O)Nc1cc(-c2nc3cc(C(C)C)ccc3o2)ccc1Cl,44.7*,-14.6,0.1,-0.3
CSCCCN1CCC(CO)(Cc2ccccc2C(F)(F)F)CC1,-1.2,8.4,0.4,-0.8
SMILES,TEAD-YAP block,MITF inh,FBW7 activator,GPR151 ag
O=C(COc1cccc(Br)c1)Nc1ccc(SC(F)F)cc1,-14.8,-12.6,0.0,0.5
Nc1cccc(-c2cccc(C(=O)NCCCN3CCCC3=O)c2)c1,41.4*,0.1,-0.1,0.2
Cc1ccc(NC(=O)CC2NC3CCCCC3NC2=O)cc1 (stereo not drawn),3.1,8.8,0.5,-1.4
O=C(CN1CCCC1)Nc1ccccc1Br,4.7,15.2,-0.2,-0.3
Cc1ccc(/C=C/c2ccc(N(C)C)cc2)[n+](C)c1,70.0*,8.9,-0.5,0.7
N#C/C(=C\c1ccco1)C(=O)Nc1ccccc1F,-38.6,22.4,2.1*,-1.3
COCCN(CC(=O)NCCc1ccccc1)C(=O)CCC(=O)Nc1cc(C)ccn1,32.9*,0.8,-0.2,3.6
CC(C)/C=C1/CCCc2c1[nH]c1ccccc1c2=O,42.3*,2.8,0.0,3.4
